CR mimetic SO: caloric restriction mimetics inhibiting age-related superoxide in yeast; S. cerevisiae aged cells, superoxide DHE fluorescence; stronger effect = lower value; superoxide response (% of plate mean), % at 10 µM; hit rate 0.18% among 330,000; AID 2690;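 active = superoxide response under a set limit, about three screen SD below normal, cut at about 65% in these data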;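 also: yeast aged for seven days with compound at 30 °C before DHE staining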
HDAC3 inh: inhibitors of human histone deacetylase 3; O15379; recombinant HDAC3, fluorogenic peptide/trypsin coupled, fluorescence; inhibition, % at 8.3 µM; hit rate 0.15% among 320,000; in the data active = inhibition above about 26%, passing the limit was not always enough; inconclusive = no clear call, values can overlap the other calls
Target sequence (O15379 whole entry, looked up): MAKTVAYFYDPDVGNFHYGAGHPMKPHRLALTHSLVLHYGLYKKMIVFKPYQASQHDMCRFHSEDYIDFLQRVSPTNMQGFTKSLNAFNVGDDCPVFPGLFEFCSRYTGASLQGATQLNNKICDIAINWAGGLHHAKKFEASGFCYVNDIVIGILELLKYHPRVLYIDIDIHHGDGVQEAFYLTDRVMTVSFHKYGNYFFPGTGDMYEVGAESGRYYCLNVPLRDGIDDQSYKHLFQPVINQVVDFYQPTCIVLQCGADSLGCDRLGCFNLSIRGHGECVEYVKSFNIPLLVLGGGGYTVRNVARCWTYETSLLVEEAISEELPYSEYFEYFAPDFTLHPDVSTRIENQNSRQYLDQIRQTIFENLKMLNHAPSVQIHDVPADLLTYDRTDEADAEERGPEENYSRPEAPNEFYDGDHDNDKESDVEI
HIF act: HIF pathway transcriptional activation. activation, % at 7.5 µM (by protocol). U2OS HRE-luciferase reporter, luminescence; normalized: DMSO 0%, desferrioxamine 100%. hit rate 0.32% among 300,000;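 active = mean activation of at least 10% of the iron chelator positive control signal, with at least half of replicates also reaching 10%; inconclusive = mean and replicate majority disagree about reaching 10%; inactive = mean and most replicates under 10%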
LANA-H2A inh: blocks KSHV LANA binding to histone H2A/H2B | Q9QR71 | cell-free LANA-H2A/H2B peptide, fluorescence polarization | inhibition, % (no concentration beside the values) | hit rate 0.6% among 320,000; in the data active = inhibition mostly above about 10%, no sharp cut-off; inactive = mostly below about 6.7%
Of the large screens only hits and unclear results are named; the others gave an inactive call. An excerpt weighted towards active compounds, which were near 1.2% of everything screened.

O=C(C1CCN(S(=O)(=O)c2cccc3cccnc23)CC1)N1CCN(c2ccccc2)CC1	none (no result: HIF act)
O=C(COC(=O)c1nc(Cl)ccc1Cl)c1ccccc1Cl	none
Cc1nn(CC(=O)N(C)C2CCS(=O)(=O)C2)c(C)c1S(=O)(=O)N(C)C (stereo unspecified)	none (no result: HIF act)
CCOC(=O)N1CCC(Nc2c(-c3ccc(C)cc3)c(=O)c2=O)CC1	none
Cc1nc(N[C@@H](Cc2c[nH]c3ccccc23)C(=O)O)c2oc3ccccc3c2n1	LANA-H2A inh 18 (no result: HIF act)
COc1ccc(S(=O)(=O)NCC(c2cccnc2)N2CCN(Cc3ccccc3)CC2)cc1 (stereo unspecified)	none
Cc1c(N)cccc1N	LANA-H2A inh 123.1 (no result: HIF act)
CCOc1ccc(CCNC(=O)c2nnn(CC(=O)Nc3c(C)cc(C)cc3C)c2N)cc1OCC	none
COc1ccc(C(C(=O)NC(C)(C)C)N(Cc2ccccc2)C(=O)CCC(=O)Nc2cc(C)on2)cc1 (stereo unspecified)	none
CN(CCOc1ccc(Cl)cc1)C(=O)c1cc(-c2ccco2)nc2ccccc12	none
CC[C@@]1(C(=O)OC)N[C@H](CN(C)S(=O)(=O)c2ccc(C(C)(C)C)cc2)[C@@H]2C(=O)N(Cc3ccccc3)C(=O)[C@@H]21	LANA-H2A inh 69 (no result: HIF act)
CC(C)(C)OC(=O)[C@H](Cc1ccccc1)NC(=O)c1nc[nH]c1C(=O)N[C@@H](CCCCN)C(=O)OC(C)(C)C	none (no result: HIF act)
COc1ccccc1C(=O)NC(CCSC)C(=O)NNC(=O)c1ccccc1O (stereo unspecified)	CR mimetic SO 64.3 (no result: HIF act)
CC(=O)Nc1ccc(C(=O)NC2CCCC2)cc1	none (no result: HIF act)
O=S1(=O)c2ccccc2C(CCO)N1Cc1ccccc1 (stereo unspecified)	none
O=C(Cc1ccc2ccccc2c1)Nc1ccccc1Br	LANA-H2A inh 39
CCS(=O)(=O)N1Cc2ccccc2CC1C(=O)N(C)CC(=O)Nc1ccc(F)c(F)c1F (stereo unspecified)	LANA-H2A inh 32
CC(C(=O)Nc1ccc(F)c(F)c1F)N(C)CCOc1ccccc1 (stereo unspecified)	LANA-H2A inh 11
O=C1COc2ccc(-c3csc(NCC4CCCO4)n3)cc2N1 (stereo unspecified)	none
Cc1cc(SCC(=O)N2CCN(C(=O)c3ccco3)CC2)c(C)cc1Br	LANA-H2A inh 45 (no result: HIF act)
CC(C)(C)OC(=O)NCCCC[C@H](NC(=O)c1[nH]cnc1C(=O)N[C@@H](Cc1ccccc1)C(=O)OCc1ccccc1)C(=O)OC(C)(C)C	HDAC3 inh 38 (no result: HIF act)
Cc1ccc(S(=O)(=O)/N=C2/C=C(Sc3ncn[nH]3)C(=O)c3ccccc32)c(C)c1	HDAC3 inh 38.0 (no result: HIF act)
Cc1ccc(O)c(-c2cc(C(=O)Nc3ccc(S(=O)(=O)Nc4nccc(C)n4)cc3)[nH]n2)c1	LANA-H2A inh 78.0
CCN1C(=O)[C@H]2[C@H]3CN=C(SCc4ccc(C)cc4)N3[C@@](CC)(C(=O)OC)[C@H]2C1=O	none (no result: HDAC3 inh, HIF act, LANA-H2A inh)
CCN(CC(=O)Nc1c(F)cccc1F)C(=O)c1cccc(S(=O)(=O)N2CCCCCC2)c1	none (no result: HIF act)
O=C(Oc1ccc(N(Cc2cccs2)C2=NS(=O)(=O)c3ccccc32)cc1)c1ccco1	HDAC3 inh 58
COc1ccc(OC)c(/C=C2\N=C(c3ccccc3)OC2=O)c1	LANA-H2A inh 41.9
COC(=O)C(CC(C)C)NC(=O)c1ccc([N+](=O)[O-])c(C)c1 (stereo unspecified)	none
COc1ccccc1CNC(=O)C(NC(=O)c1ccccc1)C(C)C (stereo unspecified)	none
O=C(NCc1cccs1)c1cnc2ccccn2c1=O	LANA-H2A inh 9.8
C=CCN1C(=O)C2(OCCCO2)c2cccc(C)c21	none
Cc1ccc(-n2c(CNC(=O)c3cccs3)nnc2SCC(=O)NO)cc1	HDAC3 inh 53.3
O=C(Nc1ccc(NS(=O)(=O)c2ccc([N+](=O)[O-])cc2)cc1)c1ccco1	none
COc1ccc(CN(C)c2ccc(S(=O)(=O)N3CCN(C)CC3)cc2[N+](=O)[O-])cc1OC	none (no result: HIF act)
COC(=O)[C@]1(Cc2ccccc2)N[C@H](CN(C)S(=O)(=O)c2ccc(C)cc2)[C@@H]2C(=O)N(Cc3ccccc3)C(=O)[C@@H]21	none (no result: HIF act)
CC(C)n1c(O)c(/C=C2\C=NN=C2c2ccccc2)sc1=S	LANA-H2A inh 12
COc1ccc(C(=O)Nc2ccc(S(=O)(=O)Nc3nccc(C)n3)cc2)cc1	none
Cc1ccccc1C(=O)NNc1ncnc2c1cnn2C	LANA-H2A inh 26
COc1ccc(C(C(=O)NC(C)(C)C)N(CCC(C)C)C(=O)CCC(=O)Nc2cc(C)on2)cc1 (stereo unspecified)	LANA-H2A inh 19
CCN(C(=O)CSc1ncn[nH]1)C1CCCCC1	HIF act 77
COc1ccc(/C=C/C(=O)O/N=C(\N)c2ccccn2)cc1OC	LANA-H2A inh 21 (no result: HIF act)
O=C(CSc1nc2c(cnn2-c2cccc(Cl)c2)c(=O)[nH]1)NCC1CCCO1 (stereo unspecified)	none (no result: HIF act)
Cn1ncc2c(NNC(=O)c3ccccc3Cl)ncnc21	none
CCN(CC)C(=O)Oc1nnc(SC(C)C)n1-c1ccc(Cl)cc1	none
COc1ccc(-n2c(=S)[nH]c3cc(C(=O)Nc4cccc(C)c4)ccc3c2=O)cc1	none
O=C(Nc1cc(Cl)ccc1-n1cncn1)c1cc(S(=O)(=O)N2CCOCC2)ccc1F	none
CSc1nc(=S)n(-c2cc(C)ccc2C)c(C)c1C(C)=O	none
C[C@H](CO)N1C[C@H](C)[C@@H](CN(C)C(=O)Nc2ccc(C(F)(F)F)cc2)Oc2c(NC(=O)CCC(F)(F)F)cccc2C1=O	none (no result: HIF act)
CC(C)[C@H](NC(=O)c1ccco1)C(=O)OCc1cc(=O)n2c(n1)sc1ccccc12	HIF act 20
CCC(=O)N1CCN(c2ccc(NC(=S)NC(=O)c3cc4ccccc4o3)cc2)CC1	LANA-H2A inh 93.6
CCOC(=O)C1CCCN(c2c(NCCCN(CC)c3ccccc3)c(=O)c2=O)C1 (stereo unspecified)	LANA-H2A inh 17.5
Oc1ccc(C[C@@H]2CNCCN2CCc2cc(C(F)(F)F)cc(C(F)(F)F)c2)cc1	none
O=CNc1ccccc1	LANA-H2A inh 96 (no result: HIF act)
CCOc1ccc(S(=O)(=O)NCC2CCCO2)c2ccccc12 (stereo unspecified)	none
COc1cccc(/C=N\NC(=O)c2ccc(Cn3cc(Br)c([N+](=O)[O-])n3)o2)c1O	HIF act 17.5
COc1ccccc1NC(=O)C(C)OC(=O)C1COc2ccccc2O1 (stereo unspecified)	LANA-H2A inh 20.6 (no result: HIF act)
FC(F)(F)c1cc(CCN2CCNC[C@H]2Cc2cccc3ccccc23)cc(C(F)(F)F)c1	HDAC3 inh 32
COc1ccc(NC2=C(Cl)C(=O)N(c3ccccc3)C2=O)c(OC)c1	LANA-H2A inh 15
CCCCN1C(=O)C2(OCCCO2)c2cccc(C)c21	LANA-H2A inh 18.3
O=C(Cn1ccc2ccccc2c1=O)NCC1COc2ccccc2O1 (stereo unspecified)	none
c1ccc(-c2nnc3sc(-c4ccncc4)nn23)cc1	none
CCS(=O)(=O)C1=NN2C(=N)/C(=C\c3ccc(OC(=O)c4ccco4)cc3)C(=O)N=C2S1	none
c1coc(CSSCc2ccco2)c1	none (no result: HIF act)
COc1ccc(CCNC(=O)c2nnn(CC(=O)Nc3c(C)cc(C)cc3C)c2N)cc1OC	HIF act 107
COc1ccc(NC(=O)CSc2nnc(Cn3cnc4ccccc43)n2C)cc1	none
Clc1ccc(-c2nnc3sc(-c4ccc(Br)o4)nn23)cc1	LANA-H2A inh 46 (no result: HIF act)

Screening results (PubChem)
